Bioassay records (PubChem BioAssay)
Shiga toxin inh: A qHTS for Small Molecule Inhibitors of Shiga Toxin; Vero cells, Shiga toxin protein synthesis inhibition reporter; inhibition, % at 38.7 µM; hit rate 9.2% among 290,000; in the data active means inhibition mostly above about 28%, no sharp cut-off; inactive means mostly below about 43%; further: 0% is about no effect
NS1 function inh: qHTS Assay for Inhibitors of Influenza NS1 Protein Function; hit rate 0.4% among 270,000; Potency, µM (highest dose often 46.1 µM), without a hit: at the top dose activity, positive = more growth; calls by dose curve; further: potency means the concentration at half of the fitted maximal effect; actives are rising curves; nearly all actives have a fitted effect of over 50% in size
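OD600 was taken as the measure of yeast growth restored by compound in an NS1-expressing S. cerevisiae strain. Cells had been washed out of glucose medium and diluted 1:100 into galactose -URA medium, pH 6.0.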
Cycloheximide cs: Cycloheximide Counterscreen for Small Molecule Inhibitors of Shiga Toxin; hit rate 12% among 300,000; max response, %; AID 2314, 2010; cell reporter, cycloheximide protein synthesis inhibition counterscreen; in the data active means max response mostly above about 13%, no sharp cut-off; inactive means mostly below about 14%; further: read at 38.3 µM for the half of the compounds with a filed dose; 0% is about no effect
Pf growth 96h: Primary qHTS for delayed death inhibitors of the malarial parasite plastid, 96 hour incubation; P. falciparum luciferase reporter growth, 96 h; Potency, µM (top dose mostly 28.7 µM), for the others: at the top dose activity change, negative = inhibition, usual class: inhibitors; hit rate 6.9% among 320,000; AID 504834, 2011; further: potency means the concentration at half of the fitted maximal effect; on the % scale 0 is the no-effect control and ±100 the full control effect
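Parasite growth measured via integrated firefly luciferase reporter in P. falciparum. Infected erythrocytes at 2% hematocrit, 0.05% parasitemia final were treated 96 hours at 37 C under 5% CO2, and luminescence was read.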
FBPA Giardia inh: qHTS Assay for Inhibitors of Fructose-1,6-bisphosphate Aldolase from Giardia Lamblia; purified Giardia FBPA; AID 2451, 2010; A8B2U2; Potency, µM (titrated, usually from 59.6 µM), for inactives: top-dose activity, negative = inhibition, most hits filed as inhibitors; hit rate 0.71% among 290,000; further: potency means the concentration at half of the fitted maximal effect; on the % scale 0 is the no-effect control and ±100 the full control effect; nearly all actives have a fitted effect of over 55% in size
Target sequence (A8B2U2 whole entry, looked up): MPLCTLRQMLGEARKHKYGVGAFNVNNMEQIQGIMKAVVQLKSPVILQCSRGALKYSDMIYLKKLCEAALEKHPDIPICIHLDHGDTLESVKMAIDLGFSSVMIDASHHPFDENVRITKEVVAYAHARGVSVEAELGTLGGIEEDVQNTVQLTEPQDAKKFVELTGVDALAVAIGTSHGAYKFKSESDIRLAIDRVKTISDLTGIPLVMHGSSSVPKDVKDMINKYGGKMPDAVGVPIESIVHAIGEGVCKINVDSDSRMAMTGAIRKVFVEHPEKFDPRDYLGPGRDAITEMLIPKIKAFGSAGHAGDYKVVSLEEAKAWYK
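Giardia FBPA (40 nM reagent) was preincubated 10 min at RT with compound (up to 57.5 uM final), then substrate plus GAPDH/TPI/NAD/arsenate coupling system with diaphorase/resazurin was added; resorufin fluorescence (525/598 nm) was read after 20 min.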
Pf growth 48h: Primary qHTS for delayed death inhibitors of the malarial parasite plastid, 48 hour incubation; P. falciparum luciferase growth in erythrocytes, 48 h; Potency, µM (titrated, usually from 28.7 µM), for the others: at the top dose activity change, negative = inhibition, usual class: inhibitors; hit rate 5.9% among 310,000; further: potency means the concentration at half of the fitted maximal effect; on the % scale 0 is the no-effect control and ±100 the full control effect
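First compound was added to culture medium, then infected red cells at 0.1% parasitemia and 2% hematocrit (final). After incubation at 37 C under 5% CO2, luciferase detection reagent was dispensed and light output recorded.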
An asterisk follows results filed as active; ? = inconclusive; . = not tested or not shown; [ ] = another dose, or the depositor's remark. Compounds with a hit are over-represented: about 21% of the library has one in this group of screens. Unless noted, the call rests on the fitted dose curve; in most records, active means well fitted curve in the direction sought with a large enough effect; inconclusive means small, poorly fitted or top-dose-only effect, or another doubt; inactive means no such curve, though single readings can be large; an effect the other way counts as inactive or inconclusive.

SMILES	Shiga toxin inh	NS1 function inh	Cycloheximide cs	Pf growth 96h	FBPA Giardia inh	Pf growth 48h
C/C(=N/N=C/c1ccc(N(C)C)cc1)c1ccccc1	167.6*	-24.6%	47.2*	?	3.3%	250.4%
CC(C)Cn1c(N)c(C(=O)COC(=O)c2cc(C3CC3)nc3ccccc23)c(=O)n(C)c1=O	-6.5	-2.5%	-3.2	11.7µM*	-13.6%	5.22µM*
Cc1noc(C)c1C(=O)N1CCC[C@@]2(CCN(Cc3nccs3)C2)C1	.	.	.	.	0.3%	.
Cc1ccccc1-c1nnc(NC(=O)c2ccc(N3C(=O)CCC3=O)cc2)s1	-14.2	-15.7%	0.8	9.28µM*	-0.6%	-25.6%
O=c1cc(CSc2ccc(Cl)cc2)nc(-c2ccccn2)[nH]1	2.6	-95.6%	-1.9	1.85µM*	0.4%	2.33µM*
COc1ccc(CN=C(C#N)C2=C(O)c3ccccc3C2=O)cc1	13.9	-9.6%	11.8	36.2%	-20.2%	?
Cc1cc(NC(=O)CN2CCCC(C)C2)no1 (centres undefined)	48.9*	0.8%	12.8*	19.0%	-1.9%	70.3%
Cc1cc(NC(=O)COc2c(C)cccc2C)no1	-1.7	-7.8%	1.0	27.2%	-1.8%	?
Cc1nc(-c2ccc(S(=O)(=O)N3CCOCC3)cc2)cs1	-2.0	6.6%	-0.8	?	.	-2.1%
Nc1ccc(SCc2nc3cccc4c3n2CCC4)cc1	55.2*	11.6%	25.1*	46.3%	-18.9%	38.2%
COc1ccc(/C=C2\CCCC3C2=NN(C(=O)CSc2ncn[nH]2)C3c2ccc(OC)cc2)cc1 (centres undefined)	-11.2	?	-3.0	?	-0.7%	?
OCC1(CCOc2ccccc2)CCN(Cc2ccncc2)CC1	-5.4	18.8%	2.6	?	11.2%	?
Cc1cc(NC(=O)c2noc3c2CCCCC3)no1	130.3*	-6.2%	28.6*	49.2%	4.4%	86.5%
CCc1cccc(CC)c1NC(=O)C1CN(S(=O)(=O)c2ccccc2)CCN1S(=O)(=O)c1ccccc1 (centres undefined)	-2.2	?	-1.4	?	-0.9%	?
CC(C)(C)n1cnc2cc(NCc3ccccc3O)ccc21	65.8*	-5.9%	48.5*	?	1.2%	-2.8%
CC(C)Cn1c(N)c(C(=O)CSc2nnc(C3CC3)n2C2CC2)c(=O)n(C)c1=O	.	.	.	8.28µM*	.	?
O=C(Nc1ccc2c(c1)OCO2)c1ccc(Br)s1	44.8*	-8.7%[9.22 µM]	35.1*	8.28µM*	-17.1%	188.7%
Cc1ccc(C)c(NC(=O)COC(=O)c2cc3ccccc3oc2=O)c1	.	.	.	-2.1%	.	26.1%
COc1cc2c(cc1OC)C(=O)N1[C@H]3c4cc(Cl)ccc4OC[C@@H]3[C@H](c3ccccc3)[C@]1(C)C(=O)N2	.	.	.	9.28µM*	.	14.7µM*
O=C1CN(C(=O)COc2ccc(Cl)c(Cl)c2)c2ccccc2N1	.	.	.	3.29µM*	.	13.1µM*
CC(=O)Nc1ccc(/C=C(\C#N)C(=O)NC2CCCCC2)cc1	-9.0	2.3%	2.6	-14.9%	1.4%	-26.7%
O=C(/C=C/c1ccc([N+](=O)[O-])cc1)NCc1ccco1	27.2*	-6.3%	20.2	?	-9.7%	60.2%
COc1cc(S(=O)(=O)NCc2ccccc2Cl)ccc1-n1cnnn1	-3.0	-4.1%	-1.7	270.6%	-11.4%	-11.7%
O=C(OCc1nc2ccsc2c(=O)[nH]1)c1ccccc1	.	.	.	20.8%	.	37.2%
COC(=O)c1cc(-c2cccs2)nn1-c1ccccc1	10.7	-4.9%	-3.3	-136.1%	-2.4%	?
O=C(Nc1ccc2c(c1)OCO2)C1CC(c2cccc(Br)c2)=NO1 (centres undefined)	-6.6	-5.6%	-2.3	-12.6%	4.6%	15.2%
Cc1ncc(C23CC4CC(CC(C4)C2)C3)[nH]1	-20.7	-1.7%	-3.5	39.1%	-3.7%	-16.5%
